Measurements published in PubChem BioAssay AID1159580 (chemical genetic matrix, 2015).
“And” between values parts separate entries of the source, which are not always exact repeats. Identical values can stand only once. The whole screen tested about 5,500 compounds, of which about 2,000 (36%) were called active. Inconclusive results (about 18%) are left out. Cut-off read from the data, not from the text of the source: active = normalized growth mostly below about 0.91 (no sharp cut-off); inconclusive = no clear call, values can overlap the other calls; inactive = mostly above about 0.92. Some of the results follow.

Test: chemical genetic growth profiling, strain panel (AID 1159580);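 note: tested at 20 µM; growth read once vehicle control cultures reached saturation at 30 °C; 1 = growth at the plate median or of vehicle wells; lower values mean less growth of the strain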
Settings: S. cerevisiae deletion strains, growth OD

Structure (SMILES): CC[C@@]1(O)C[C@H](O[C@H]2C[C@H](N(C)C)[C@H](O)[C@H](C)O2)c2c(cc3c(c2O)C(=O)c2c(O)ccc(O)c2C3=O)[C@H]1C(=O)OC
- normalized growth (locus YAL021C, strain ccr4, stronger effect = lower value): 0.83 (active)
- normalized growth (locus YAL026C, strain drs2, stronger effect = lower value): 0.813 (active)
- normalized growth (locus YAL030W, strain snc1, stronger effect = lower value): 0.919 (active)
- normalized growth (locus YBL061C, strain skt5, stronger effect = lower value): 0.875 (active)
- normalized growth (locus YBR009C, strain hhf1, stronger effect = lower value): 0.924 (inactive)
- normalized growth (locus YBR021W, strain FUR4, stronger effect = lower value): 0.143 (active)
- normalized growth (locus YBR023C, strain chs3, stronger effect = lower value): 1.52 [resistant] (active)
- normalized growth (locus YBR171W, strain sec66, stronger effect = lower value): 1.03 (inactive)
- normalized growth (locus YBR229C, strain ROT2, stronger effect = lower value): 0.152 (active)
- normalized growth (locus YBR231C, strain swc5, stronger effect = lower value): 0.794 (active)
- normalized growth (locus YBR279W, strain paf1, stronger effect = lower value): 0.901 (active)
- normalized growth (locus YCL011C, strain gbp2, stronger effect = lower value): 0.0988 (active)
- normalized growth (locus YCL016C, strain dcc1, stronger effect = lower value): 0.893 (active)
- normalized growth (locus YCL029C, strain bik1, stronger effect = lower value): 0.205 (active)
- normalized growth (locus YCL069W, strain vba3, stronger effect = lower value): 0.948 (inactive)
- normalized growth (locus YCR088W, strain abp1, stronger effect = lower value): 0.954 (inactive)
- normalized growth (locus YDL005C, strain med2, stronger effect = lower value): 1.03 (inactive)
- normalized growth (locus YDL035C, strain GPR1, stronger effect = lower value): 0.0755 (active)
- normalized growth (locus YDL040C, strain nat1, stronger effect = lower value): 0.962 (inactive)
- normalized growth (locus YDL074C, strain BRE1, stronger effect = lower value): 0.141 (active)
- normalized growth (locus YDL101C, strain DUN1, stronger effect = lower value): 0.0945 (active)
- normalized growth (locus YDL134C, strain PPH21, stronger effect = lower value): 0.0874 (active)
- normalized growth (locus YDL185W, strain tfp1, stronger effect = lower value): 0.956 (inactive)
- normalized growth (locus YDL192W, strain arf1, stronger effect = lower value): 0.106 (active)
- normalized growth (locus YDR001C, strain nth1, stronger effect = lower value): 0.932 (inactive)
- normalized growth (locus YDR069C, strain doa4, stronger effect = lower value): 0.68 (active)
- normalized growth (locus YDR101C, strain arx1, stronger effect = lower value): 0.18 (active)
- normalized growth (locus YDR137W, strain rgp1, stronger effect = lower value): 0.703 (active)
- normalized growth (locus YDR150W, strain NUM1, stronger effect = lower value): 0.112 (active)
- normalized growth (locus YDR159W, strain sac3, stronger effect = lower value): 0.906 (inactive)
- normalized growth (locus YDR162C, strain NBP2, stronger effect = lower value): 0.0578 (active)
- normalized growth (locus YDR195W, strain ref2): 1.05 (inactive)
- normalized growth (locus YDR297W, strain sur2, stronger effect = lower value): 0.873 (active)
- normalized growth (locus YDR318W, strain mcm21, stronger effect = lower value): 0.125 (active)
- normalized growth (locus YDR334W, strain swr1, stronger effect = lower value): 0.816 (active)
- normalized growth (locus YDR335W, strain msn5, stronger effect = lower value): 0.854 (active)
- normalized growth (locus YDR388W, stronger effect = lower value): 0.0868 (active)
- normalized growth (locus YDR392W, strain spt3, stronger effect = lower value): 0.823 (inactive)
- normalized growth (locus YDR502C, strain sam2, stronger effect = lower value): 0.125 (active)
- normalized growth (locus YEL003W, strain gim4, stronger effect = lower value): 0.942 (inactive)
- normalized growth (locus YEL037C, strain rad23, stronger effect = lower value): 0.874 (active)
- normalized growth (locus YEL061C, strain CIN8 (second series), stronger effect = lower value): 0.879 (active)
- normalized growth (locus YEL061C, strain CIN8, stronger effect = lower value): 0.071 (active)
- normalized growth (locus YER015W, strain faa2, stronger effect = lower value): 0.821 (active)
- normalized growth (locus YER016W, strain bim1, stronger effect = lower value): 0.954 (inactive)
- normalized growth (locus YER110C, stronger effect = lower value): 0.559 (active)
- normalized growth (locus YER111C, strain swi4, stronger effect = lower value): 0.767 (active)
- normalized growth (locus YER155C, strain BEM2 (second series), stronger effect = lower value): 0.848 (active)
- normalized growth (locus YER155C, strain BEM2, stronger effect = lower value): 0.144 (active)
- normalized growth (locus YER167W, strain BCK2, stronger effect = lower value): 0.0725 (active)
- normalized growth (locus YFR010W, strain ubp6, stronger effect = lower value): 0.813 (active)
- normalized growth (locus YGL078C, strain dbp3, stronger effect = lower value): 0.973 (inactive)
- normalized growth (locus YGL086W, strain mad1, stronger effect = lower value): 0.281 (active)
- normalized growth (locus YGL167C, strain pmr1, stronger effect = lower value): 0.955 (inactive)
- normalized growth (locus YGL173C, strain kem1, stronger effect = lower value): 0.716 (active)
- normalized growth (locus YGL227W, strain vid30, stronger effect = lower value): 1.02 (inactive)
- normalized growth (locus YGL240W, strain doc1, stronger effect = lower value): 0.966 (inactive)
- normalized growth (locus YGL248W, strain PDE1, stronger effect = lower value): 0.0787 (active)
- normalized growth (locus YGL253W, strain hxk2, stronger effect = lower value): 0.86 (active)
- normalized growth (locus YGR078C, strain PAC10, stronger effect = lower value): 0.0806 (active)
- normalized growth (locus YGR135W, strain pre9, stronger effect = lower value): 0.0948 (active)
- normalized growth (locus YGR252W, strain gcn5, stronger effect = lower value): 0.225 (active)
- normalized growth (locus YHR013C, strain ard1, stronger effect = lower value): 0.935 (inactive)
- normalized growth (locus YHR027C, strain rpn1, stronger effect = lower value): 0.812 (active)
- normalized growth (locus YHR030C, strain SLT2, stronger effect = lower value): 0.113 (active) and 0.995 (inactive)
- normalized growth (locus YHR079C, strain IRE1 (second series), stronger effect = lower value): 0.477 (active)
- normalized growth (locus YHR079C, strain IRE1, stronger effect = lower value): 0.987 (inactive)
- normalized growth (locus YHR094C, strain hxt1, stronger effect = lower value): 0.402 (active)
- normalized growth (locus YHR129C, strain ARP1, stronger effect = lower value): 0.0918 (active)
- normalized growth (locus YHR142W, strain chs7, stronger effect = lower value): 0.745 (active)
- normalized growth (locus YHR200W, strain rpn10, stronger effect = lower value): 0.0997 (active)
- normalized growth (locus YIL066C, strain RNR3, stronger effect = lower value): 0.073 (active)
- normalized growth (locus YIL073C, strain SPO22, stronger effect = lower value): 0.134 (active)
- normalized growth (locus YIL125W, strain kgd1, stronger effect = lower value): 0.959 (inactive)
- normalized growth (locus YIR030C, strain dcg1, stronger effect = lower value): 0.179 (active)
- normalized growth (locus YJL092W, strain hpr5, stronger effect = lower value): 0.905 (active)
- normalized growth (locus YJL095W, strain BCK1 (second series), stronger effect = lower value): 0.877 (active)
- normalized growth (locus YJL095W, strain BCK1, stronger effect = lower value): 0.121 (active) and 0.997 (inactive)
- normalized growth (locus YJL115W, strain asf1, stronger effect = lower value): 0.947 (inactive)
- normalized growth (locus YJL129C, strain trk1, stronger effect = lower value): 1.05 (inactive)
- normalized growth (locus YJL134W, strain LCB3, stronger effect = lower value): 0.167 (active)
- normalized growth (locus YJL154C, strain vps35, stronger effect = lower value): 0.929 (inactive)
- normalized growth (locus YJL164C, strain tpk1, stronger effect = lower value): 0.832 (active)
- normalized growth (locus YJL166W, strain qcr8, stronger effect = lower value): 0.875 (active)
- normalized growth (locus YJL168C, strain set2, stronger effect = lower value): 0.272 (active)
- normalized growth (locus YJL187C, strain SWE1 (second series), stronger effect = lower value): 0.0876 (active)
- normalized growth (locus YJR043C, strain POL32, stronger effect = lower value): 0.113 (active)
